# Data as given in PubChem BioAssay (NCATS).
# Inconclusive results are not listed. Where a call stands in place of a potency, no number is given. The source made the active and inactive calls. Calls follow the shape of the dose curve; as a rule, active = well fitted curve in the direction sought with a large enough effect; inconclusive = small, poorly fitted or top-dose-only effect, or another doubt; inactive = no such curve, though single readings can be large; an effect the other way counts as inactive or inconclusive.
# Columns and labels:
# [1] = target: Aldehyde dehydrogenase, mitochondrial (Homo sapiens) (UniProt P05091); test: qHTS for Inhibitors of the Aldehyde Dehydrogenase Family (ALDH2) Primary screen (AID 2061308); also: nearly all actives have a fitted effect of over 55% in size; also: potency is read from the fitted curve at half-maximal effect
# [2] = target: Retinaldehyde dehydrogenase 3 (Homo sapiens) (UniProt P47895); test: qHTS for Inhibitors of the Aldehyde Dehydrogenase Family (ALDH1A3) Validation screen (AID 2061312); also: nearly all actives have a fitted effect of over 45% in size; also: potency is read from the fitted curve at half-maximal effect
# [3] = target: Retinaldehyde dehydrogenase 3 (Homo sapiens) (UniProt P47895); test: qHTS for Inhibitors of the Aldehyde Dehydrogenase Family (ALDH1A3) Primary screen (AID 2061315)
# [4] = target: Retinaldehyde dehydrogenase 3 (Homo sapiens) (UniProt P47895); test: qHTS for Inhibitors of the Aldehyde Dehydrogenase Family (ALDH1A3) Confirmatory screens (AID 2061311); also: nearly all actives have a fitted effect of over 60% in size; also: potency is read from the fitted curve at half-maximal effect
# [5] = target: Aldehyde dehydrogenase 1A1 (Homo sapiens) (UniProt P00352); test: qHTS for Inhibitors of the Aldehyde Dehydrogenase Family (ALDH1A1) Confirmatory screens (AID 2061316); also: potency is read from the fitted curve at half-maximal effect; nearly all actives have a fitted effect of over 65% in size
SMILES,Potency [1],Potency [2],Potency [3],Potency [4],Potency [5]
Cc1cn(-c2cc(NC(=O)c3ccc(C)c(Nc4nccc(-c5cnccn5)n4)c3)cc(C(F)(F)F)c2)cn1,inactive,inactive,inactive,,
CCC[C@H]1C[C@H](C(=O)N[C@@H]([C@@H]2O[C@@H](SC)[C@@H](O)[C@@H](O)[C@@H]2O)[C@H](C)Cl)N(C)C1,inactive,inactive,inactive,,
COc1ccc(NC(=O)Nc2ccc(-c3nc4ccccc4[nH]3)cc2)cc1OC,inactive,,inactive,inactive,
Cc1occc1-c1ccc2ncnc(NCc3ncc[nH]3)c2c1,inactive,,inactive,4 µM (active),
Cc1cc(C)c(Nc2ccnc(Nc3ccc(C#N)cc3)n2)c(C)c1,inactive,inactive,inactive,,
Cc1ccc(NC(=O)CN2C(=O)N/C(=C\c3ccco3)C2=O)cc1,inactive,,inactive,4.49 µM (active),
Cc1ccnc(NC(=S)N2CCN(c3ccc4ccccc4n3)CC2)c1,2.82 µM (active),,,11.3 µM (active),3.18 µM (active)
CN(C)C(=O)COC(=O)c1cc(-c2ccc(C3CCNCC3)cc2)c2ccc(-c3ccc(C(F)(F)F)cc3)cc2c1,inactive,inactive,inactive,,
C[C@@H]1C[C@H]2[C@@H]3C[C@H](F)C4=CC(=O)C=C[C@]4(C)[C@@]3(F)[C@@H](O)C[C@]2(C)[C@@]1(O)C(=O)CO,inactive,inactive,inactive,,
O=C(CCCCCCC(=O)Nc1ccc(C2OC(CSc3nc(-c4ccccc4)c(-c4ccccc4)o3)CC(c3ccc(CO)cc3)O2)cc1)NO (stereo not drawn),inactive,10 µM (active),,,
CCOC(=O)c1[nH]c2c(c1C)C(=O)CC(c1ccco1)C2 (stereo not drawn),inactive,,inactive,12.7 µM (active),2.52 µM (active)
